Experimental data from PubChem BioAssay.
Where a SMILES comes first, the peptide text is derived from it. [ ]: non-standard residue; d: D form. ξ: configuration not given here. ξV = CC(C)C(N)C(=O)O

Columns and labels:
[1] = test system: Botulinum neurotoxin type F light chain protease (Clostridium botulinum); test: Clostridium botulinum type F light chain protease inhibitors, microsphere substrate cleavage, validation (AID 588459); conditions: multiplex microsphere protease substrate cleavage assay, flow cytometry; at 10 µM; active compounds read high
[2] = target: Botulinum neurotoxin type A (Clostridium botulinum) (UniProt P0DPI0); test: BoNT/A light chain protease inhibitors, biochemical, multiplex microsphere flow cytometry, validation set (AID 588460); conditions: at 10 µM, active compounds read high
Chain of Botulinum neurotoxin type A (Clostridium botulinum) (P0DPI0 whole entry, looked up): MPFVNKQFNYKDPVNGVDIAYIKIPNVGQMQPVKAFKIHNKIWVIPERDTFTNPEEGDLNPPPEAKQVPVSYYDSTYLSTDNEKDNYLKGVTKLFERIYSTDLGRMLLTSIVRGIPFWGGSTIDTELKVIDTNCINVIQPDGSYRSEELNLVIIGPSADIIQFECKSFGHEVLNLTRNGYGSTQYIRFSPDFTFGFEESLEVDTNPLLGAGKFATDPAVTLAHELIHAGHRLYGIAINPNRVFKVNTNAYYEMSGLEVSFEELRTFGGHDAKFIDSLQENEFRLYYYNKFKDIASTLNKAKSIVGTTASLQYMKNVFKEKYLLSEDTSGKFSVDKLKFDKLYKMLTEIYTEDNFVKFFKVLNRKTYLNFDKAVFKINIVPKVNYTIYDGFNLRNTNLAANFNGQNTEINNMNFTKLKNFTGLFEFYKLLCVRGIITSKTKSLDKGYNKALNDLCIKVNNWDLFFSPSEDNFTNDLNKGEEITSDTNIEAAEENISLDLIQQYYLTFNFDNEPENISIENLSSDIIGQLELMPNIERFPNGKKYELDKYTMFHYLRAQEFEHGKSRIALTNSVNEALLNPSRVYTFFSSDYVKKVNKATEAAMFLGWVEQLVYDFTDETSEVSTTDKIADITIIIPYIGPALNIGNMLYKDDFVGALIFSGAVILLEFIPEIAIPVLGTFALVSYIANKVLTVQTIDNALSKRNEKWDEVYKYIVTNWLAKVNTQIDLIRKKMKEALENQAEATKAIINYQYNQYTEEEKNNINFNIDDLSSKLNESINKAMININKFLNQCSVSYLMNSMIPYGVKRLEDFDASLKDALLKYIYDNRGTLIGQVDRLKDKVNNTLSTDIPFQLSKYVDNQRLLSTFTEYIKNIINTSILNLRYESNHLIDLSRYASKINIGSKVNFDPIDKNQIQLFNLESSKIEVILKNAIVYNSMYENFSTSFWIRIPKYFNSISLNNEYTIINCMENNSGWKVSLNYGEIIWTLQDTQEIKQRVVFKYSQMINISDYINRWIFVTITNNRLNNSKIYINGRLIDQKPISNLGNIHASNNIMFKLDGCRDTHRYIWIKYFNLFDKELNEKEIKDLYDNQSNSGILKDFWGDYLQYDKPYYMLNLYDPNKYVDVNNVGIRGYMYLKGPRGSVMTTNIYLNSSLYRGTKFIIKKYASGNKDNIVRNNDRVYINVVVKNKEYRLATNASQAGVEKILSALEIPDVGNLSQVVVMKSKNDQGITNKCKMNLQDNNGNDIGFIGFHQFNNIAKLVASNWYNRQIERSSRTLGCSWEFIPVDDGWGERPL

[3] = target: Lethal factor (Bacillus anthracis) (UniProt P15917); test: Bacillus anthracis lethal factor inhibition, microsphere flow cytometry protease assay, validation at 10 µM (AID 588461); conditions: multiplex microsphere protease cleavage assay, active compounds read high
Chain of Lethal factor (Bacillus anthracis) (P15917 whole entry, looked up): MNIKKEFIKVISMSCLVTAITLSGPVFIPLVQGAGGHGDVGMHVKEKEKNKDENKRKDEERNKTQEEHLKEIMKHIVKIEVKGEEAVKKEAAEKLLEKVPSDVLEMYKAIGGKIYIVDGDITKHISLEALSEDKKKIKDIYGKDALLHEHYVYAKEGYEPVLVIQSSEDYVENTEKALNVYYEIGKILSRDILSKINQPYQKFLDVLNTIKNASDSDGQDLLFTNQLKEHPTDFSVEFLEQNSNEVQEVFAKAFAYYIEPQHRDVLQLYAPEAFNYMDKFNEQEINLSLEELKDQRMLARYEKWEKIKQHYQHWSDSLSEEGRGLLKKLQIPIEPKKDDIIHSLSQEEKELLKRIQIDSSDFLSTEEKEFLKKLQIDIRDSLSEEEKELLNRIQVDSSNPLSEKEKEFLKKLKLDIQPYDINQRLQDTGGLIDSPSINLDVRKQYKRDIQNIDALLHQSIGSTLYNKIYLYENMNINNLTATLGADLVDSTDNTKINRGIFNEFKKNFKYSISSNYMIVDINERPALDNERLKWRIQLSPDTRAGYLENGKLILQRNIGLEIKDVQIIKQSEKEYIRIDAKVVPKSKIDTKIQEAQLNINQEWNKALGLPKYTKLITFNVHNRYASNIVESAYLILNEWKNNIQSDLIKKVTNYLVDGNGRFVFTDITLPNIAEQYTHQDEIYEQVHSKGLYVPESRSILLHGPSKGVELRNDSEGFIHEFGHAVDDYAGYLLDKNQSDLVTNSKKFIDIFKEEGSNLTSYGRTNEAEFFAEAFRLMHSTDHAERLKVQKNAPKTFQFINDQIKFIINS

Measured: inhibition

COc1ccc(CCN=C(N)C(C)c2ccccc2)cc1OC (stereo not given)
inactive: [1] -0.2% | [2] 0% | [3] 6.6%

Cn1c2[n+](c3ccc(Cl)cc3c1=O)Cc1ccccc1-2
inactive: [1] 0.8% | [2] -1% | [3] -7.8%

COc1c2occc2c(OC)c2c(=O)cc(C)oc12
inactive: [1] -0.3% | [2] -1.1% | [3] 4.5%

CCOC(=O)c1c(C)oc2c1C(=O)c1ccccc1C2=O
inactive: [1] 3.1% | [2] 1.4% | [3] -9.3%

COc1ccc2[nH]c(=O)c(CN(C(=O)c3ccco3)C(C)C)cc2c1
inactive: [1] 0.1% | [2] 1% | [3] 2.1%

CC12CN3CC(C)(CN(C1)C3c1ccc(Br)cc1O)C2 (stereo not given)
inactive: [1] -1.8% | [2] -1.2% | [3] -7.5%

Cn1c(=O)c2c(ncn2Cc2ccccc2)n(C)c1=O
inactive: [1] 3.3% | [2] 3% | [3] 7.6%

CCC(=O)Oc1ccc(/C(CC)=C(\CC)c2ccc(OC(=O)CC)cc2)cc1
inactive: [1] -2% | [2] 0.1% | [3] -0.2%

COc1cccc(=O)c2c(C)n(CC(=O)c3ccccc3)c(C)c12
inactive: [1] -4.4% | [2] 0.1% | [3] -9.8%

COc1ccccc1C1C(C#N)=C(N)Oc2c1oc(CO)cc2=O (stereo not given)
inactive: [1] 1.9% | [2] -1% | [3] -5.1%

O=c1c(-c2ccccc2)c(O)c2cccc3c2n1CCC3
inactive: [1] 3.3% | [2] 0.8% | [3] 10.4%

CC1(C)CC(O)(CNCc2ccc3c(c2)OCO3)CCO1 (stereo not given)
inactive: [1] -3.2% | [2] -0.9% | [3] 1.2%

CCCCOn1c(C)c(C(C)=O)c2c3no[n+]([O-])c3ccc21
inactive: [1] 1.9% | [2] 0.2% | [3] -1.9%

c1ccc2c(CC3=NCCN3)cccc2c1
inactive: [1] -3.3% | [2] -2.2% | [3] -9.2%

COc1ccc(C2NC(=O)c3ccccc3N2)cc1OC (stereo not given)
inactive: [1] -2.5% | [2] -0.1% | [3] -2.9%

CC(NCCC(c1ccccc1)c1ccccc1)c1ccccc1 (stereo not given)
inactive: [1] -5.9% | [2] -1.1% | [3] 3.4%

CC12CN3CC(C)(CN(C1)C3c1ccc(Cl)cc1Cl)C2=O (stereo not given)
inactive: [1] -0.6% | [2] 0.5% | [3] 0.1%

COc1ccc(NC(=O)C2CSC3c4ccccc4C(=O)N23)cc1 (stereo not given)
inactive: [1] -0.5% | [2] -0.2% | [3] -3.8%

CC(C)OC(=O)CC1C(=O)NCCN1C(=S)NC(=O)c1cccs1 (stereo not given)
inactive: [1] 0.8% | [2] -1.7% | [3] -5.8%

O[C@H]1COC2C1OC[C@@H]2O (stereo not given in full)
inactive: [1] -2.3% | [2] -0.4% | [3] 0%

Cn1c(=O)c2nc3ccccc3nc2n(C)c1=O
inactive: [1] -0.9% | [2] 0.5% | [3] -5.4%

CC(=O)NC(C(=O)NCC(N)=O)C(C)C (stereo not given) (Ac-[ξV]-Gly-NH2)
inactive: [1] -3% | [2] 0.1% | [3] 0.5%

Cc1ccc2c(c1)C1OCCC1C1N2C(=O)C2C(C(=O)O)C3C=CC21O3 (stereo not given)
inactive: [1] -1.8% | [2] -0.8% | [3] 5.5%

CCOc1ccc(CCn2c(-c3ccco3)nc3ccccc3c2=O)cc1OCC
inactive: [1] 3.5% | [2] -0.4% | [3] 11.4%

CCOC(=O)N1c2ccccc2C=CC1OCC (stereo not given)
inactive: [1] -1.1% | [2] -0.5% | [3] 3.6%

C=C(C)COc1ccc(-c2nc(N)ncc2-c2ccc(OC)cc2)c(O)c1
inactive: [1] 2.8% | [2] 1.4% | [3] -5.3%

CC1(C)C2CCC1(C(=O)O)c1nc3ccccc3nc12 (stereo not given)
inactive: [1] -0.2% | [2] -0.9% | [3] -0.2%

CCNC(=O)c1c(N)sc2c1CCCCC2
inactive: [1] 0.9% | [2] -0.9% | [3] -5.1%

NS(=O)(=O)c1ccc(CCNC(=O)C2CCCN2C(=O)OCc2ccccc2)cc1 (stereo not given)
inactive: [1] 3.9% | [2] -0.7% | [3] 1.2%

CC1(C)CC(=O)c2cn3c(nc2C1)nc1ccccc13
inactive: [1] 1% | [2] -0.2% | [3] 0%
